Results from PubChem BioAssay AID1508625 (Wald Lab, School of Medicine, Case Western Reserve …, 2021).

Assay: enhancers of NK cell killing of ovarian tumor cells, primary screen, imaging, OVCAR3, primary NK cells, calcein-AM imaging (AID 1508625);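 also: compound given to NK cells 16 h before adding targets at 1.5 to 1 ratio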
Settings: OVCAR3 lysis by primary NK cells, at 5 µM; z-score: measured here: robust Z-score, single-point normalisation

| SMILES | corrected activity, negative = more killing | z-score |
| --- | --- | --- |
| CCOc1ccc2nc(SCCC(=O)Nc3ccc(OC)cc3)sc2c1 | -5.58% | -2.99 |
| COc1ccc(OC)c(NC(=O)CSc2nc3c([nH]c4ccccc43)c(=O)n2C)c1 | -8.66% | -2.15 |
| O=C(c1cccc(F)c1)N1CCCN(C(=O)c2cccc(F)c2)CC1 | -4.12% | -1.69 |
| O=C1c2ccccc2C(=O)c2c1cc(F)cc2N1CCCCC1 | -1.34% | -0.401 |
| Cc1cc(C)cc(NC(=O)c2cc(S(=O)(=O)NC3CCCCC3)ccc2F)c1 | -5.25% | -1.42 |
| COC(=O)CCC(=O)NNC(=O)c1ccc(Br)cc1 | -3.77% | -1.49 |
| COc1cccc(Nc2ncnc3sc(C)c(S(=O)(=O)N4CCC(C)CC4)c23)c1 | -2.61% | -0.65 |
| Cc1ccc(-c2noc(-c3ccccc3F)n2)cc1 | -2.22% | -0.911 |
| COc1ccc(-n2c(=S)[nH]c3cc(C(=O)NCc4ccc(Cl)cc4)ccc3c2=O)cc1 | -2.4% | -0.763 |
| Brc1ccc(-c2noc(CSc3ccccc3)n2)cc1 | -0.336% | -0.187 |
| CCCc1c(C)c2cc3c(C)coc3cc2oc1=O | -6.81% | -2.03 |
| CC1(C)COC(c2ccccc2)=N1 | -5.76% | -1.78 |
| CCOc1ccccc1C(=O)Nc1ccc(S(=O)(=O)N2CCCCC2C)cc1 (stereo unspecified) | -4.3% | -1.33 |
| Cc1cc(Br)c(O)c(C=NCCNC(=O)c2nonc2N)c1 | 0.42% | 0.173 |
| CCOc1ccc(-c2cc(C(=O)NN=Cc3cccnc3)[nH]n2)cc1 | -4.91% | -2.15 |
| COc1ccccc1N1CCN(C(=O)NC2CCCCC2)CC1 | -0.143% | -0.0428 |
| Cc1c(C(=O)Nc2ccccc2O)cccc1[N+](=O)[O-] | -4.28% | -1.61 |
| COc1ccc(C=Nc2ccc(C(N)=O)cc2)cc1 | -2.24% | -0.885 |
| CCN1C(=O)c2cccc3c(NC(=O)C45CC6CC(CC(C6)C4)C5)ccc1c23 | -12.5% | -2.63 |
| COc1ccc(C(N)=NOC(=O)CSc2ccccc2)cc1 | -1.04% | -0.576 |
| COc1ccc(-n2c(=S)[nH]c3cc(C(=O)N4CCOCC4)ccc3c2=O)cc1 | -10.1% | -3.21 |
| O=C(Nc1nc2ccccc2s1)C(=O)Nc1nc2ccccc2s1 | 0.998% | 0.309 |
| COc1cc2nc(SCC(=O)Nc3cc(C(F)(F)F)ccc3Cl)n(Cc3ccco3)c(=O)c2cc1OC | -3.79% | -1 |
